In PubChem BioAssay AID1159580 (chemical genetic matrix, 2015):
Several values for one entry are separate records, joined by “and”; a condition that tells them apart may be missing. Equal entries are not always repeated. In all, about 5,500 compounds went through this assay and about 2,000 (36%) were called active. Roughly 18% stayed inconclusive and do not appear here. Cut-off read from the data, not from the text of the source: active = normalized growth mostly below about 0.91 (no sharp cut-off); inconclusive = no clear call, values can overlap the other calls; inactive = mostly above about 0.92. The list shows a part of the results.

Assay: chemical genetic growth profiling, strain panel (AID 1159580);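 note: tested at 20 µM; growth read once vehicle control cultures reached saturation at 30 °C; 1 = growth at the plate median or of vehicle wells; lower values mean less growth of the strain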
Conditions: growth OD

Measured: normalized growth

CCC1(c2ccc(N)cc2)CCC(=O)NC1=O (stereo not drawn)
inactive: S. cerevisiae deletion strains, locus YJR075W, strain HOC1, hits give low values 0.998 | S. cerevisiae deletion strains, locus YKL009W, strain mrt4, hits give low values 1.01 | S. cerevisiae deletion strains, locus YKL068W, hits give low values 1 | S. cerevisiae deletion strains, locus YKL085W, strain MDH1 (second series), hits give low values 1 | S. cerevisiae deletion strains, locus YKL085W, strain MDH1, hits give low values 1 | S. cerevisiae deletion strains, locus YKL160W, strain elf1, hits give low values 0.939 | S. cerevisiae deletion strains, locus YKR001C, strain vps1, hits give low values 0.995 | S. cerevisiae deletion strains, locus YKR026C, strain gcn3, hits give low values 0.961 | S. cerevisiae deletion strains, locus YKR091W, strain srl3, hits give low values 0.977 | S. cerevisiae deletion strains, locus YLL001W, strain dnm1, hits give low values 0.903 | S. cerevisiae deletion strains, locus YLL026W, hits give low values 0.956 | S. cerevisiae deletion strains, locus YLL041C, strain sdh2, hits give low values 0.968 | S. cerevisiae deletion strains, locus YLR027C, strain aat2, hits give low values 0.94 | S. cerevisiae deletion strains, locus YLR039C, strain RIC1, hits give low values 1.02 | S. cerevisiae deletion strains, locus YLR058C, strain SHM2, hits give low values 1.01 | S. cerevisiae deletion strains, locus YLR102C, strain apc9, hits give low values 0.992 | S. cerevisiae deletion strains, locus YLR113W, strain HOG1, hits give low values 1.06 | S. cerevisiae deletion strains, locus YLR221C, strain rsa3, hits give low values 0.99 | S. cerevisiae deletion strains, locus YLR258W, strain gsy2, hits give low values 0.992 | S. cerevisiae deletion strains, locus YLR262C, strain YPT6 (second series), hits give low values 0.999 | S. cerevisiae deletion strains, locus YLR262C, strain YPT6, hits give low values 1.03 | S. cerevisiae deletion strains, locus YLR268W, strain sec22, hits give low values 1.01 | S. cerevisiae deletion strains, locus YLR320W, strain mms22, hits give low values 0.978 | S. cerevisiae deletion strains, locus YLR330W, strain CHS5, hits give low values 1.01 | S. cerevisiae deletion strains, locus YLR342W, strain FKS1 (second series), hits give low values 1.02 | S. cerevisiae deletion strains, locus YLR342W, strain FKS1, hits give low values 0.926 | S. cerevisiae deletion strains, locus YLR357W, strain rsc2, hits give low values 0.917 | S. cerevisiae deletion strains, locus YLR370C, strain arc18, hits give low values 0.969 | S. cerevisiae deletion strains, locus YLR371W, strain rom2, hits give low values 0.997 | S. cerevisiae deletion strains, locus YLR384C, strain iki3, hits give low values 0.972 | S. cerevisiae deletion strains, locus YLR418C, strain cdc73, hits give low values 1 | S. cerevisiae deletion strains, locus YML016C, strain PPZ1, hits give low values 1.01 | S. cerevisiae deletion strains, locus YML032C, strain rad52, hits give low values 1 | S. cerevisiae deletion strains, locus YML120C, strain ndi1, hits give low values 0.93 | S. cerevisiae deletion strains, locus YML124C, strain tub3, hits give low values 0.985 | S. cerevisiae deletion strains, locus YMR058W, strain fet3, hits give low values 0.944 | S. cerevisiae deletion strains, locus YMR078C, strain ctf18, hits give low values 0.997 | S. cerevisiae deletion strains, locus YMR125W, strain sto1, hits give low values 0.988 | S. cerevisiae deletion strains, locus YMR129W, hits give low values 0.969 | S. cerevisiae deletion strains, locus YMR205C, strain PFK2, hits give low values 1 | S. cerevisiae deletion strains, locus YMR223W, strain ubp8, hits give low values 0.993 | S. cerevisiae deletion strains, locus YMR231W, strain pep5, hits give low values 0.973 | S. cerevisiae deletion strains, locus YMR263W, strain SAP30, hits give low values 1 | S. cerevisiae deletion strains, locus YMR307W, strain GAS1, hits give low values 0.942 | S. cerevisiae deletion strains, locus YNL067W, strain RPL9B, hits give low values 0.997 | S. cerevisiae deletion strains, locus YNL071W, strain lat1, hits give low values 0.986 | S. cerevisiae deletion strains, locus YNL128W, strain TEP1, hits give low values 1.01 | S. cerevisiae deletion strains, locus YNL153C, strain GIM3, hits give low values 1.02 | S. cerevisiae deletion strains, locus YNL175C, strain NOP13, hits give low values 0.992 | S. cerevisiae deletion strains, locus YNL183C, strain NPR1, hits give low values 0.974 | S. cerevisiae deletion strains, locus YNL197C, strain WHI3, hits give low values 0.987 | S. cerevisiae deletion strains, locus YNL209W, strain ssb2, hits give low values 0.997 | S. cerevisiae deletion strains, locus YNL224C, strain SQS1, hits give low values 1.02 | S. cerevisiae deletion strains, locus YNL233W, strain BNI4, hits give low values 0.994 | S. cerevisiae deletion strains, locus YNL248C, strain rpa49, hits give low values 0.955 | S. cerevisiae deletion strains, locus YNL250W, strain rad50, hits give low values 1 | S. cerevisiae deletion strains, locus YNL271C, strain bni1, hits give low values 0.995 | S. cerevisiae deletion strains, locus YNL298W, strain CLA4, hits give low values 0.992 | S. cerevisiae deletion strains, locus YNL307C, strain MCK1, hits give low values 0.999 | S. cerevisiae deletion strains, locus YNL322C, strain KRE1 (second series), hits give low values 0.973 | S. cerevisiae deletion strains, locus YNL322C, strain KRE1, hits give low values 0.996 and 1.02 | S. cerevisiae deletion strains, locus YNR049C, strain mso1, hits give low values 0.971 | S. cerevisiae deletion strains, locus YNR052C, strain pop2, hits give low values 0.988 | S. cerevisiae deletion strains, locus YOL012C, strain htz1 0.83 | S. cerevisiae deletion strains, locus YOL147C, strain pex11, hits give low values 0.999 | S. cerevisiae deletion strains, locus YOR001W, strain rrp6, hits give low values 0.934 | S. cerevisiae deletion strains, locus YOR061W, strain CKA2, hits give low values 1.02 | S. cerevisiae deletion strains, locus YOR069W, strain VPS5, hits give low values 1 | S. cerevisiae deletion strains, locus YOR070C, strain gyp1, hits give low values 0.987 | S. cerevisiae deletion strains, locus YOR080W, strain dia2, hits give low values 0.958 | S. cerevisiae deletion strains, locus YOR083W, strain WHI5 (second series), hits give low values 1.02 | S. cerevisiae deletion strains, locus YOR083W, strain WHI5, hits give low values 0.922 | S. cerevisiae deletion strains, locus YOR106W, strain vam3, hits give low values 0.899 | S. cerevisiae deletion strains, locus YOR136W, strain idh2, hits give low values 0.983 | S. cerevisiae deletion strains, locus YOR144C, strain elg1, hits give low values 1 | S. cerevisiae deletion strains, locus YOR184W, strain ser1, hits give low values 1.02 | S. cerevisiae deletion strains, locus YOR231W, strain MKK1, hits give low values 1.05 | S. cerevisiae deletion strains, locus YOR265W, strain rbl2, hits give low values 0.966 | S. cerevisiae deletion strains, locus YOR270C, strain vph1, hits give low values 0.977 | S. cerevisiae deletion strains, locus YOR290C, strain snf2, hits give low values 0.995 | S. cerevisiae deletion strains, locus YOR316C, strain cot1, hits give low values 0.996 | S. cerevisiae deletion strains, locus YPL051W, strain arl3, hits give low values 0.962 | S. cerevisiae deletion strains, locus YPL106C, strain sse1, hits give low values 1 | S. cerevisiae deletion strains, locus YPL240C, strain hsp82, hits give low values 0.983 | S. cerevisiae deletion strains, locus YPL241C, strain CIN2, hits give low values 1 and 1.01 | S. cerevisiae deletion strains, locus YPL256C, strain CLN2, hits give low values 1.07 | S. cerevisiae deletion strains, locus YPR119W, strain clb2, hits give low values 0.991 | S. cerevisiae deletion strains, locus YPR141C, strain kar3, hits give low values 1 | S. cerevisiae deletion strains, locus YPR163C, strain tif3, hits give low values 1 | S. cerevisiae deletion strains, locus YPR167C, strain met16, hits give low values 0.997 | S. cerevisiae deletion strains, strain wtn01, hits give low values 0.985 | S. cerevisiae strains, strain wild type, hits give low values 1.01
active: S. cerevisiae deletion strains, locus YPL078C, strain atp4, hits give low values 0.89
